In PubChem BioAssay AID1159580 (chemical genetic matrix, 2015):
About 2,000 (36%) of roughly 5,500 compounds were called active. Roughly 18% stayed inconclusive and do not appear here. The list shows a part of the results. A number with no mark means an inactive call. No stated cut-off is given here; in the data, active means normalized growth mostly below about 0.91 (no sharp cut-off); inconclusive means no clear call, values can overlap the other calls; inactive means mostly above about 0.92.

Assay: chemical genetic growth profiling, strain panel (AID 1159580);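 further: tested at 20 µM; growth read once vehicle control cultures reached saturation at 30 °C; 1 = growth at the plate median or of vehicle wells; lower values mean less growth of the strain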
Details: S. cerevisiae deletion strains, growth OD

Which results are given for `N=C(N)c1ccc(OCCCCCOc2ccc(C(=N)N)cc2)cc1`?
normalized growth (locus YAL013W, strain DEP1, hits give low values): 1; normalized growth (locus YAL021C, strain ccr4, hits give low values): 0.908; normalized growth (locus YAL026C, strain drs2, hits give low values): 0.951; normalized growth (locus YAL030W, strain snc1, hits give low values): 0.935; normalized growth (locus YBL061C, strain skt5, hits give low values): 0.966; normalized growth (locus YBR009C, strain hhf1, hits give low values): 0.952; normalized growth (locus YBR021W, strain FUR4, hits give low values): 1.07; normalized growth (locus YBR023C, strain chs3, hits give low values): 0.986; normalized growth (locus YBR171W, strain sec66, hits give low values): 0.946; normalized growth (locus YBR229C, strain ROT2, hits give low values): 0.978; normalized growth (locus YBR231C, strain swc5, hits give low values): 0.919; normalized growth (locus YBR279W, strain paf1, hits give low values): 0.93 (active); normalized growth (locus YCL011C, strain gbp2, hits give low values): 0.945; normalized growth (locus YCL016C, strain dcc1, hits give low values): 0.939; normalized growth (locus YCL029C, strain bik1, hits give low values): 0.89 (active); normalized growth (locus YCL061C, strain MRC1, hits give low values): 0.916 (active); normalized growth (locus YCL069W, strain vba3, hits give low values): 0.963; normalized growth (locus YCR088W, strain abp1, hits give low values): 0.966; normalized growth (locus YDL005C, strain med2, hits give low values): 0.979; normalized growth (locus YDL035C, strain GPR1, hits give low values): 0.901; normalized growth (locus YDL040C, strain nat1, hits give low values): 0.965; normalized growth (locus YDL074C, strain BRE1, hits give low values): 0.942; normalized growth (locus YDL101C, strain DUN1, hits give low values): 0.989; normalized growth (locus YDL134C, strain PPH21, hits give low values): 0.955; normalized growth (locus YDL185W, strain tfp1, hits give low values): 0.964; normalized growth (locus YDL192W, strain arf1, hits give low values): 0.933; normalized growth (locus YDR001C, strain nth1, hits give low values): 0.974; normalized growth (locus YDR069C, strain doa4, hits give low values): 1; normalized growth (locus YDR101C, strain arx1, hits give low values): 0.875 (active); normalized growth (locus YDR137W, strain rgp1, hits give low values): 1; normalized growth (locus YDR150W, strain NUM1, hits give low values): 0.989; normalized growth (locus YDR159W, strain sac3, hits give low values): 0.85 (active); normalized growth (locus YDR162C, strain NBP2, hits give low values): 0.941; normalized growth (locus YDR195W, strain ref2): 0.968; normalized growth (locus YDR297W, strain sur2, hits give low values): 0.958; normalized growth (locus YDR318W, strain mcm21, hits give low values): 0.878 (active); normalized growth (locus YDR334W, strain swr1, hits give low values): 0.958; normalized growth (locus YDR335W, strain msn5, hits give low values): 0.977; normalized growth (locus YDR388W, hits give low values): 0.938; normalized growth (locus YDR392W, strain spt3, hits give low values): 0.808; normalized growth (locus YDR502C, strain sam2, hits give low values): 0.907 (active); normalized growth (locus YEL003W, strain gim4, hits give low values): 0.929; normalized growth (locus YEL037C, strain rad23, hits give low values): 0.945; normalized growth (locus YEL061C, strain CIN8 (second series), hits give low values): 0.945; normalized growth (locus YEL061C, strain CIN8, hits give low values): 0.965; normalized growth (locus YER015W, strain faa2, hits give low values): 0.922 (active); normalized growth (locus YER016W, strain bim1, hits give low values): 0.963; normalized growth (locus YER110C, hits give low values): 0.95; normalized growth (locus YER111C, strain swi4, hits give low values): 0.967; normalized growth (locus YER155C, strain BEM2 (second series), hits give low values): 0.874; normalized growth (locus YER155C, strain BEM2, hits give low values): 0.986; normalized growth (locus YER167W, strain BCK2, hits give low values): 0.915; normalized growth (locus YFR010W, strain ubp6, hits give low values): 0.954; normalized growth (locus YGL078C, strain dbp3, hits give low values): 0.929; normalized growth (locus YGL086W, strain mad1, hits give low values): 0.874 (active); normalized growth (locus YGL167C, strain pmr1, hits give low values): 0.974; normalized growth (locus YGL173C, strain kem1, hits give low values): 0.865 (active); normalized growth (locus YGL227W, strain vid30, hits give low values): 0.984; normalized growth (locus YGL240W, strain doc1, hits give low values): 0.991; normalized growth (locus YGL248W, strain PDE1, hits give low values): 0.964; normalized growth (locus YGL253W, strain hxk2, hits give low values): 0.8 (active); normalized growth (locus YGR078C, strain PAC10, hits give low values): 0.947; normalized growth (locus YGR135W, strain pre9, hits give low values): 0.937; normalized growth (locus YGR229C, strain SMI1, hits give low values): 0.929; normalized growth (locus YGR252W, strain gcn5, hits give low values): 0.819; normalized growth (locus YHR013C, strain ard1, hits give low values): 1.09; normalized growth (locus YHR027C, strain rpn1, hits give low values): 0.946; normalized growth (locus YHR030C, strain SLT2, hits give low values): 0.974; normalized growth (locus YHR079C, strain IRE1 (second series), hits give low values): 0.888 (active); normalized growth (locus YHR094C, strain hxt1, hits give low values): 0.94; normalized growth (locus YHR129C, strain ARP1, hits give low values): 0.968; normalized growth (locus YHR142W, strain chs7, hits give low values): 0.972; normalized growth (locus YHR200W, strain rpn10, hits give low values): 0.871 (active); normalized growth (locus YIL066C, strain RNR3, hits give low values): 0.917; normalized growth (locus YIL073C, strain SPO22, hits give low values): 0.675; normalized growth (locus YIL125W, strain kgd1, hits give low values): 0.903 (active); normalized growth (locus YIR030C, strain dcg1, hits give low values): 0.93; normalized growth (locus YJL092W, strain hpr5, hits give low values): 0.919; normalized growth (locus YJL095W, strain BCK1 (second series), hits give low values): 0.959; normalized growth (locus YJL095W, strain BCK1, hits give low values): 0.892; normalized growth (locus YJL115W, strain asf1, hits give low values): 0.923; normalized growth (locus YJL129C, strain trk1, hits give low values): 0.995; normalized growth (locus YJL134W, strain LCB3, hits give low values): 0.967; normalized growth (locus YJL154C, strain vps35, hits give low values): 0.989; normalized growth (locus YJL164C, strain tpk1, hits give low values): 0.974; normalized growth (locus YJL166W, strain qcr8, hits give low values): 0.978; normalized growth (locus YJL168C, strain set2, hits give low values): 0.925 (active); normalized growth (locus YJL187C, strain SWE1 (second series), hits give low values): 0.929
